{"source": "paper PMC7862700", "about": "“An all-to-all approach to the identification of sequence-specific readers for epigenetic DNA modifications on cytosine”", "test_in_all_cases": "DAPPL (digital affinity profiling via proximity ligation, sequencing); 10 mM Tris-HCl pH 7.5, 50 mM NaCl, 1 mM DTT, 4% glycerol, room temperature, 30 min; GST-TFs on glutathione beads, 16-mer random dsDNA library, 0.1% formaldehyde crosslink after washing; high values mean tight binding", "conditions_in_all_cases": "protein: recombinant; tags: N-terminal GST; dsDNA, one strand shown", "key": {"FLI1": {"molecular_target": "T1, FLI1 (Homo sapiens, UniProt Q01543 1-452)", "T1 sequence": "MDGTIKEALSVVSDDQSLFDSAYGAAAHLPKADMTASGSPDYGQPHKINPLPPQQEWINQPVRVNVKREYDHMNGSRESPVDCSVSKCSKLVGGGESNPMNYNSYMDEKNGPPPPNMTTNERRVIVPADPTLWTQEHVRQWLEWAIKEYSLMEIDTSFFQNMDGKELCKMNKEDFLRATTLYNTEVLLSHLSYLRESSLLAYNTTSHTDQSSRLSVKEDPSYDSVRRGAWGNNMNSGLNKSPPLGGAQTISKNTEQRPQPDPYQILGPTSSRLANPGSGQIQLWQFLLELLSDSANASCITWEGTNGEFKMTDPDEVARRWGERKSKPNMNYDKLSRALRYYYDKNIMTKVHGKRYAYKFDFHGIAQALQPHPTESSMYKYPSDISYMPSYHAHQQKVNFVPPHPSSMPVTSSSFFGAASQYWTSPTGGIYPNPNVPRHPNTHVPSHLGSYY", "method_in_brief": "(§1)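 Binding signal is defined as a hexamer's read frequency for one factor over its frequency for the tag-only sample. To obtain reads, GST-fused human transcription factors were expressed in yeast, captured on glutathione beads, barcoded with DNA and pooled with that sample. Pools met 200 nmole of a 16-mer random double-stranded DNA library in Tris/NaCl/DTT/glycerol buffer for 30 min at room temperature before washing, 0.1% formaldehyde crosslinking, proximity ligation (BsaI/T4 ligase, 1 h, 37 °C), PCR and Illumina NextSeq500 sequencing.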"}, "ELK1": {"molecular_target": "T2, ELK1 (Homo sapiens, UniProt P19419 1-428)", "T2 sequence": "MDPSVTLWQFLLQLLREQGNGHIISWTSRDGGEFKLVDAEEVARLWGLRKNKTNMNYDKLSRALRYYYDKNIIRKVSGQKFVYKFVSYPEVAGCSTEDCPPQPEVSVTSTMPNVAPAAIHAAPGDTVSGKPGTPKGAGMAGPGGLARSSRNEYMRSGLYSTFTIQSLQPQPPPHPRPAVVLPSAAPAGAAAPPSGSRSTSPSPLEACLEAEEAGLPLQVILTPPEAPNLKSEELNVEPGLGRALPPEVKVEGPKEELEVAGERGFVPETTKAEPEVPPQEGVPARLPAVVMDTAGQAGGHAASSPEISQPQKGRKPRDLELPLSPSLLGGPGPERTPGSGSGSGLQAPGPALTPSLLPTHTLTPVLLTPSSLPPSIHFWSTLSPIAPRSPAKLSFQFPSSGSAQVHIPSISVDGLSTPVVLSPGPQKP", "method_in_brief": "as §1"}, "GABPA": {"molecular_target": "T3, GABPA (Homo sapiens, UniProt Q06546 1-454)", "T3 sequence": "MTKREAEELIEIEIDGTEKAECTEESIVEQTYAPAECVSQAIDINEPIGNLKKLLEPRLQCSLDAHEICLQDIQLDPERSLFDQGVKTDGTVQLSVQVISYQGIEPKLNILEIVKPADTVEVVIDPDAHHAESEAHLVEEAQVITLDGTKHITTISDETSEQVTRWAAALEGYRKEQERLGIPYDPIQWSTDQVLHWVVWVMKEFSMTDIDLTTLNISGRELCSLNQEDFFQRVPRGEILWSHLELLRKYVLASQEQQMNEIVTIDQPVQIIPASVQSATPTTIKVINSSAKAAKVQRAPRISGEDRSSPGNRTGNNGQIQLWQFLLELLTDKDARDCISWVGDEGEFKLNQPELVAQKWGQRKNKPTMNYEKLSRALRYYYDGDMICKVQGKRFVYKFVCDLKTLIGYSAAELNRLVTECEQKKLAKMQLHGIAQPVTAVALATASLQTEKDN", "method_in_brief": "as §1"}, "ERG": {"molecular_target": "T4, ERG (Homo sapiens, UniProt P11308 1-479)", "T4 sequence": "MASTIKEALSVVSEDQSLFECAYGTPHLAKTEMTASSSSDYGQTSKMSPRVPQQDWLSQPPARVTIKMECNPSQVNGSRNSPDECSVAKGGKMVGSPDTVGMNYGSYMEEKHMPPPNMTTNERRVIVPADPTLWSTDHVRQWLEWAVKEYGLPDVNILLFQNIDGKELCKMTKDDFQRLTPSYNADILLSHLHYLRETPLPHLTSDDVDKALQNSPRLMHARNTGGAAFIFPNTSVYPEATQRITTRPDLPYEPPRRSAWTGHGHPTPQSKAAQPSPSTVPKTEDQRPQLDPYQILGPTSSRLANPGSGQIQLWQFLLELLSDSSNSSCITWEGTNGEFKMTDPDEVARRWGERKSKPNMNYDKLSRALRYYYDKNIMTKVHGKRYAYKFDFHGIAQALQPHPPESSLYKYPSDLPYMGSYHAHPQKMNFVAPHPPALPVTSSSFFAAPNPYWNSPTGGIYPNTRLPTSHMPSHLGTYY", "method_in_brief": "as §1"}, "ELF1": {"molecular_target": "ELF1 (Homo sapiens, UniProt P32519 1-619)", "sequence (P32519 whole entry)": "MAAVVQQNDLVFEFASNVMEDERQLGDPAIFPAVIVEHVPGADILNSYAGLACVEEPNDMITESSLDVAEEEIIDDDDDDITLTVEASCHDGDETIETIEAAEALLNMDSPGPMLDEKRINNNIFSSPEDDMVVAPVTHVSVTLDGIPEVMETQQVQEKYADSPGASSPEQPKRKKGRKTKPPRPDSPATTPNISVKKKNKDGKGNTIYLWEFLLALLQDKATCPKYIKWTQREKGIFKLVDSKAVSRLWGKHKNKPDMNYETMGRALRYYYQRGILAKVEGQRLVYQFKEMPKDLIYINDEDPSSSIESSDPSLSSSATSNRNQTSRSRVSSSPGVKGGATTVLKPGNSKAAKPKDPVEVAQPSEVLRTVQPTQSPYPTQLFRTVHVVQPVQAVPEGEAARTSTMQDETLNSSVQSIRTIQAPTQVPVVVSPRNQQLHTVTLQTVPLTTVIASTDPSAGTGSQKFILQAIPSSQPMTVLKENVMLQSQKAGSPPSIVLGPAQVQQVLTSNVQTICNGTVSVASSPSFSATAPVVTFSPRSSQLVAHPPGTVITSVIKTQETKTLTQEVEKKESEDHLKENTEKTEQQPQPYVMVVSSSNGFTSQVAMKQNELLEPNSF", "method_in_brief": "as §1"}, "EHF": {"molecular_target": "T5, EHF (Homo sapiens, UniProt Q9NZC4 1-300)", "T5 sequence": "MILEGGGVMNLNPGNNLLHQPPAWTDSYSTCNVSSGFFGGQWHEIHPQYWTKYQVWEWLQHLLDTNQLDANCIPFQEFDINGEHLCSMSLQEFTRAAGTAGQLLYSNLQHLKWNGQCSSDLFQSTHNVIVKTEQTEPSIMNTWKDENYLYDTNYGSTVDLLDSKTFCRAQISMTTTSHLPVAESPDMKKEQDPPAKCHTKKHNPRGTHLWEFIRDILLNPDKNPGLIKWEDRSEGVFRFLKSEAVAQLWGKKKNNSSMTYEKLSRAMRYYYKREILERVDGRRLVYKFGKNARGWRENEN", "method_in_brief": "as §1"}, "SPI1": {"molecular_target": "SPI1 (Homo sapiens, UniProt P17947 1-270)", "method_in_brief": "as §1"}, "SPIB": {"molecular_target": "SPIB (Homo sapiens, UniProt Q01892 1-262)", "sequence (Q01892 whole entry)": "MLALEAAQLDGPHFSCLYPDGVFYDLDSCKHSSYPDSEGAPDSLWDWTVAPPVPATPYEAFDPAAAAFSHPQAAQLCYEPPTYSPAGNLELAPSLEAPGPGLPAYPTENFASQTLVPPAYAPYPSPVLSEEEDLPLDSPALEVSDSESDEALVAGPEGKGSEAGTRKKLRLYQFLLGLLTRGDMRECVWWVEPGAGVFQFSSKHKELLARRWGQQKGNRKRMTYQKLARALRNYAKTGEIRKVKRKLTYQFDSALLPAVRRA", "method_in_brief": "as §1"}, "ELK3": {"molecular_target": "T6, ELK3 (Homo sapiens, UniProt P41970 1-407)", "T6 sequence": "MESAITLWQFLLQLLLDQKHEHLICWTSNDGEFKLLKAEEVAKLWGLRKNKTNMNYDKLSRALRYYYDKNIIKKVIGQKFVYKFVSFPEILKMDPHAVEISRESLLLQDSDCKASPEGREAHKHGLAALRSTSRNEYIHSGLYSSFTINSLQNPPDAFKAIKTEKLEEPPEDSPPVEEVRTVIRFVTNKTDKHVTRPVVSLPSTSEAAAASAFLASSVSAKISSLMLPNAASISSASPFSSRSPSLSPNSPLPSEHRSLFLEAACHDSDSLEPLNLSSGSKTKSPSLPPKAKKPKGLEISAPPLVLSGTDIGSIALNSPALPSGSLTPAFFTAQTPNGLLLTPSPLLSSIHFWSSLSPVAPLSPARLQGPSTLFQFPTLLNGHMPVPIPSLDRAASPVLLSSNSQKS", "method_in_brief": "as §1"}}}
{"sequence": "CCACTA", "values": [{"measurement": "binding signal", "setting": "FLI1", "result": "1.1 fold enrichment (6-mer frequency, TF over GST control)"}, {"measurement": "binding signal", "setting": "ELK1", "result": "1.14 fold enrichment (6-mer frequency, TF over GST control)"}, {"measurement": "binding signal", "setting": "GABPA", "result": "1.14 fold enrichment (6-mer frequency, TF over GST control)"}, {"measurement": "binding signal", "setting": "ERG", "result": "1.08 fold enrichment (6-mer frequency, TF over GST control)"}, {"measurement": "binding signal", "setting": "ELF1", "result": "1.13 fold enrichment (6-mer frequency, TF over GST control)"}, {"measurement": "binding signal", "setting": "EHF", "result": "1.06 fold enrichment (6-mer frequency, TF over GST control)"}, {"measurement": "binding signal", "setting": "SPI1", "result": "1.04 fold enrichment (6-mer frequency, TF over GST control)"}, {"measurement": "binding signal", "setting": "SPIB", "result": "1.04 fold enrichment (6-mer frequency, TF over GST control)"}, {"measurement": "binding signal", "setting": "ELK3", "result": "1.22 fold enrichment (6-mer frequency, TF over GST control)"}]}
